Assay results from PubChem BioAssay AID1069 (NMMLSC, 2008).
Active and inactive are the calls of the source.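 How the source made its calls: active means high combined rank on largest and smallest cell-count-weighted shift across three tests, rank score above 45, floors 50 and 25 (some results past the limit were not filed as active); inactive means the rest.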

Test: activators of LNCaP cell differentiation, retest, confirmation, side scatter shift, flow cytometry (AID 1069);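 further: LNCaP human prostate cancer cells in low-serum medium with charcoal-stripped FBS; percent of cells with raised granularity gated so DMSO controls show 10%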
Details: 4 d, stronger effect = higher value

Structure (SMILES) | side scatter shift (at 100 µM) | side scatter shift (side scatter shift, at 10 µM) [%]
Cc1nc(NCCNC(=O)c2ccco2)c2c(C)c(C)sc2n1 | 24.1% (inactive) | 4.2
Cc1ccc2c(c1)-c1c(cnn1CC(=O)Nc1ccccc1N1CCN(C)CC1)CO2 | 9.6% (active) | 38
C=CCn1c(=N)n(CC(O)COc2ccc(OC)cc2)c2ccccc21 (stereo unspecified) | 18.9% (inactive) | 10.9
CCCCOC(=O)Nc1cc(C(=O)OC)ccc1C(=O)OC | 21% (inactive) | 1.25
CC(C)(O)c1cn(-c2nonc2N)nn1 | 10.4% (inactive) | 5.4
CCN(CC)CCCNC(=O)c1cc(-c2ccc(Cl)c(Cl)c2)on1 | 22.7% (inactive) | 36.7
Cc1nc2c3cnn(-c4ccccc4)c3ncn2n1 | 5% (inactive) | 1.75
COCCNC(=O)CC(NS(=O)(=O)c1ccc(NC(C)=O)cc1)C(C)C (stereo unspecified) | 6.3% (inactive) | 9.45
CCOC(=O)c1[nH]c(C)c(C(=O)N2CCc3ccccc32)c1C | 7.7% (inactive) | 15.4
Cc1ccc(C)c(N2CCN(CCCNC(=O)Cn3cc4c(n3)CCCCC4)CC2)c1 | 0% (inactive) | 7.55
COc1cc2c(C(=O)NCCCN3CCN(c4cccc(Cl)c4)CC3)cn(C)c(=O)c2cc1OC | 53.3% (inactive) | 15.4
Cc1cc(=O)n2nc(N3CCCC(C(=O)NCc4ccco4)C3)sc2n1 (stereo unspecified) | 7.4% (inactive) | 4.75
CCOC(=O)C1CCCN(C(=O)Cn2cccc2C(=O)c2ccccc2)C1 (stereo unspecified) | 6% (inactive) | 2.5
COc1ccc2nc3oc(C(=O)NCc4cccs4)cc3cc2c1 | 3.9% (inactive) | 3.9
COc1ccc(N2CCN(CCCNC(=O)CN3CCN(Cc4ccccc4C)C3=O)CC2)cc1 | 15.8% (inactive) | 16.6
CCOc1ccccc1NC(=O)c1nc[nH]c1C(=O)Nc1ccccc1OCC | 40% (inactive) | 6.05
Cc1cc(C)nc(N2CCC(C(=O)Nc3ccc(Oc4ccccc4)cc3)CC2)n1 | 44.1% (inactive) | 3.05
CCn1c(=O)cc(SCC(=O)NCCCN2CCN(c3ccccc3F)CC2)c2ccccc21 | 0% (active) | 33.5
CCc1cc(C)cc(OCCNC(=O)c2ncn[nH]2)c1 | 3.5% (inactive) | 0
CCOC(=O)N1CCC(NC(=O)c2cc3c(-c4ccc(OC)c(OC)c4)nn(C)c3s2)CC1 | 16.6% (inactive) | 3.9
COc1ccccc1N1CCN(c2nc3ccccc3nc2C(C#N)C(=O)OC(C)C)CC1 (stereo unspecified) | 78.2% (active) | 21.1

Structure (SMILES) | side scatter shift (at 100 µM) | side scatter shift (side scatter shift, at 10 µM) [%]
Cn1c(=O)[nH]c(=O)c2c1nc(Br)n2CCCSc1nc2ccccc2o1 | 0% (inactive) | 8
c1cncc(-c2nc3ccccc3o2)c1 | 10.2% (inactive) | 2.9
CCCNC(=O)C1CN(S(=O)(=O)c2ccccc2)CCN1S(=O)(=O)c1ccccc1 (stereo unspecified) | 13.3% (inactive) | 8
COc1ccc(CCn2c(=N)c(C(=O)NCc3ccco3)cc3c(=O)n4ccccc4nc32)cc1 | 59.4% (inactive) | 4.85
Cc1nc2nc(C)c(CCC(=O)NCCCN3CCN(c4cccc(Cl)c4)CC3)c(C)n2n1 | 27.9% (inactive) | 7.4
Cc1cccc(-c2nc(CN3CCCC(C(=O)NC4CCCCCC4)C3)c(C)o2)c1 (stereo unspecified) | 41.2% (inactive) | 10.8
c1ccc(N2CCN(c3nnc(Cc4cccnc4)c4ccccc34)CC2)nc1 | 17.5% (inactive) | 8
CCc1ccc(-c2nc(CN3CCC(C(=O)NCc4ccc(F)cc4)CC3)c(C)o2)cc1 | 0% (inactive) | 17.9
CCn1c(=O)cc(SCC(=O)NCCCN2CCN(c3ccc(F)cc3)CC2)c2ccccc21 | 14.3% (inactive) | 21.6
CCOC(=O)CSc1nnc(CNC(=O)c2ccccc2OC)n1-c1ccc(OC)cc1 | 11.3% (inactive) | 4.3
Cc1oc(-c2ccc(Cl)cc2)nc1CN1CCC(C(=O)NCCCN2CCOCC2)CC1 | 41.7% (inactive) | 27.7
Nc1ccccc1NC(=O)c1ccccc1N | 5.9% (inactive) | 2.1
CCOC(=O)N1CCC(NC(=O)c2cc3c(-c4cccc(OC)c4)nn(C)c3s2)CC1 | 7.7% (inactive) | 2.35
COc1ccc(N2CCN(CCCNC(=O)CCCn3c(=O)[nH]c4ccsc4c3=O)CC2)cc1 | 7.7% (inactive) | 20.6
Cc1ccc(C(=O)/C=C/Nc2cccc(O)c2)cc1 | 35.3% (inactive) | 4.85
CN(C(=O)c1ccccn1)c1nnc(-c2cccnc2)s1 | 8.3% (inactive) | 2.1
Cc1oc(-c2ccccc2F)nc1CN1CCC(C(=O)NC2CC2)CC1 | 13.5% (inactive) | 2.4
COc1ccc(/C=N/c2nc3ccccc3n2C)cc1OC | 10% (inactive) | 6.6
Cc1oc(-c2ccc(Cl)cc2)nc1CN1CCCC(C(=O)N2CCN(C(=O)c3ccco3)CC2)C1 (stereo unspecified) | 42.1% (inactive) | 3.65
CSc1nc2ccc(Nc3nc(N4CCOCC4)nc(N4CCOCC4)n3)cc2s1 | 14.6% (inactive) | 5.1
COc1ccc(Cl)c(N2CCN(CCCNC(=O)Nc3ccc(C)cc3)CC2)c1 | 26.3% (inactive) | 12

Structure (SMILES) | side scatter shift (at 100 µM) | side scatter shift (side scatter shift, at 10 µM) [%]
CCOC(=O)N1CCC(NC(=O)c2cc3c(-c4ccc(Cl)cc4)nn(C)c3s2)CC1 | 22.5% (inactive) | 6.9
COc1ccc(Cc2nc(-c3ccc(-n4cccc4)cc3)no2)cc1OC | 23.5% (inactive) | 15.8
CN1CCN(CC(=O)Nc2ccc(Cl)cc2Cl)CC1 | 23.1% (inactive) | 6.1
Cc1ccc(C)c(N2CCN(CCCNC(=O)Cn3cc4c(n3)CCC(C)C4)CC2)c1 (stereo unspecified) | 20% (inactive) | 25.6
COc1ccc(-c2cc(C(F)(F)F)nc(N3CCN(C)CC3)n2)cc1 | 25% (inactive) | 13.6
CCn1c(=O)cc(OCC(=O)O)c2ccccc21 | 31.8% (inactive) | 6.7
COc1ccc(Nc2nc(N)nc(CN3CCC(Cc4ccccc4)CC3)n2)cc1 | 16.7% (inactive) | 33.3
CCCS(=O)(=O)N1CCCC(C(=O)NCCCN2CCN(c3ccccc3F)CC2)C1 (stereo unspecified) | 35.5% (inactive) | 5.95
O=C(CSc1nc2sc3c(c2c(=O)n1-c1ccccc1)CCCC3)NCc1ccco1 | 24% (inactive) | 4.3
CCCCCn1c(=N)n(CC(O)COc2ccccc2OC)c2ccccc21 (stereo unspecified) | 15% (inactive) | 25.1
Cc1ccc2c(c1)c1c(n2CC(O)Cn2c(C)nc3ccccc32)/C(=N\O)CCC1 (stereo unspecified) | 18.8% (inactive) | 10.1
CCN1CCN(c2ncc(C(=O)Nc3cc(Cl)c(OC)cc3OC)c3ccccc23)CC1 | 53.7% (inactive) | 19.2
CCOc1nc(-c2ccccc2O)nc2ccccc12 | 13.5% (inactive) | 8.8
COc1ccc2c(c1)CCc1c(C(=O)Nc3cc(C)n(Cc4ccc(Cl)cc4)n3)noc1-2 | 37.2% (inactive) | 7.45
COc1ccc(CCN2CCC(Nc3nc4ccccc4n3Cc3ccc(F)cc3)CC2)cc1 | 0% (active) | 35.3
Cc1oc(-c2ccc(Cl)cc2)nc1CN1CCCC(C(=O)NCc2cccnc2)C1 (stereo unspecified) | 25% (inactive) | 7.2
CCN1CCN(C(c2cccs2)C(C)NS(=O)(=O)c2ccc(Br)cc2)CC1 (stereo unspecified) | 82.4% (inactive) | 17.8
COc1ccc2cc3cc(C(=O)Nc4ccccc4N4CCN(C)CC4)oc3nc2c1 | 68.3% (active) | 42.7
O=C(NCCc1c[nH]c2ccccc12)C(F)(F)C(F)F | 9% (inactive) | 5.05
Cc1ccc(-n2nc3cc(Cl)c(NC(=O)c4ccco4)cc3n2)cc1 | 20.7% (inactive) | 2.8
COc1ccc(Cl)cc1N1CCN(CCNC(=O)Nc2ccccc2C)CC1 | 16.7% (inactive) | 3.25
